Assay results published in ChEMBL document CHEMBL3988442, “University of Dundee, Small-Polar-MMV Screening Library” (2021).

Assays:
[1] = target: T1, Aspartate--tRNA(Asp/Asn) ligase (Mycobacterium tuberculosis (strain ATCC 25618 / H37Rv)) (UniProt P9WFW3); assay: Assay for Asp RNA synthetase-1 from Mycobacterium tuberculosis; assay type: functional; parameters: scale not given: direction of the effect not stated beside the values; settings: 30 µM; also: in the data most compounds retested in dose-response had high values
T1 sequence (whole entry): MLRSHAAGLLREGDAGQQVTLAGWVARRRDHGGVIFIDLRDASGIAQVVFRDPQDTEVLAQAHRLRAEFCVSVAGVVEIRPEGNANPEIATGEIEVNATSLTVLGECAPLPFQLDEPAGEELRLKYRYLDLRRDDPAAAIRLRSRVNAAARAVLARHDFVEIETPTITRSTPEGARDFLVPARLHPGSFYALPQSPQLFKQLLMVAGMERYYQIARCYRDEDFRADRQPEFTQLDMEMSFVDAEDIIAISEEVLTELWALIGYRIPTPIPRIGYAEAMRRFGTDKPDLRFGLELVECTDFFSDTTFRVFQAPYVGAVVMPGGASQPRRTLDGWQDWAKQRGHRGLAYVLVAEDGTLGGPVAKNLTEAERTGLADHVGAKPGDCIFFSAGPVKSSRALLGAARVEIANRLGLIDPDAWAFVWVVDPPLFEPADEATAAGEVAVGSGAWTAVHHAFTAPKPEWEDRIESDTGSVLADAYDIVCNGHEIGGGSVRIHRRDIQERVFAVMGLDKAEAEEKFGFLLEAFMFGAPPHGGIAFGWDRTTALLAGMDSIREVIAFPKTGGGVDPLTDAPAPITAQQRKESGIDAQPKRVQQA

[2] = target: Shiga toxin 2 (Escherichia coli O157:H7) (UniProt P09385+P09386); assay: E. coli 0.157:H7 Shiga Toxin SOP - stx2 screening assay; assay type: functional; parameters: scale not given: direction of the effect not stated beside the values; settings: 30 µM

Row | SMILES | Percent Effect [1] [%] | Percent Effect [2] [%]
1 | CC(Cn1cccn1)NCc1csc(-c2ccccc2F)n1 (centres undefined) | -4.2 | -6.96
2 | O=C1NC(c2ccccc2)=N[C@@]12CC[C@@H]1CN(Cc3ccccc3)C[C@@H]12 | 0.728 | -14.6
3 | CC(C)n1cc(CN2CCCN(C(=O)c3ccc[nH]3)CC2)cn1 | -3.14 | -5.02
4 | CNC(=O)c1cccnc1Oc1ccccc1 | -3 | 8.4
5 | Cc1nn(C)c(C)c1C1COCCN1C(=O)c1n[nH]c2ccccc12 (centres undefined) | -1.46 | -15.4
6 | CCc1nc2n(n1)CC(Nc1cc(C)nc3ncnn13)CC2 (centres undefined) | -4.28 | 2.96
7 | CN1C[C@H]2CCN(C(=O)NC3CCCC3)CC[C@H]2S1(=O)=O | 2.12 | -19.5
8 | CN1CC(c2ccccc2)CC12CCN(C(=O)c1cncc(Cl)c1)CC2 (centres undefined) | 0.408 | 12.5
9 | CC(NC(=O)NCCCn1ccnc1)c1ccc2c(c1)OCCCO2 (centres undefined) | 1.46 | 20.4
10 | Cc1ncc2c(n1)CN(Cc1nnc(Cc3ccccc3)o1)CC2 | 0.379 | -26.9
11 | O=C(NCc1ccccn1)N(Cc1ccc(F)cc1F)C1CC1 | -1.6 | 10.3
12 | Fc1ccccc1Cc1noc(CN2CCCC(CN3CCCC3)C2)n1 (centres undefined) | -0.254 | 11.5
13 | COCCOCC(=O)Nc1ccc(C)cc1F | -1.8 | 2.25
14 | Cc1cc2n(n1)CC(CNCc1ccc(-n3cccn3)nc1)CN2 (centres undefined) | -2.59 | 3.5
15 | CC(C)c1noc(CCCC(=O)N2CCC(Cc3cccnc3)CC2)n1 | -0.0571 | 0.87
16 | O=C1CC2(CCN(CCO)CC2)CN1Cc1cc(F)cc(F)c1 | -2.67 | 11.4
17 | CC(C)c1nnc2n1CCN(C(=O)CN1Cc3ccccc3C1=O)C2 | -0.233 | -25.5
18 | COc1cccc(CNC(=O)CN2CCCCC2Cn2cccn2)c1 (centres undefined) | 0.922 | 20.3
19 | CCOCC1CN(C(=O)N(C)C)Cc2nn(C)cc21 (centres undefined) | 7.75 | -4.03
20 | Cc1ncsc1C(=O)N1CCCN(Cc2cscn2)CC1 | 1.47 | 16.9
21 | Cc1ccc(CN2CCC(c3nnc(CN4CCCCC4)n3C)CC2)o1 | -1.53 | -7.9
22 | CCN1CCCN(C(=O)c2cnc(OC(C)C)c(Cl)c2)CC1 | -0.365 | -50.8
23 | COc1ccc(C(=O)N(Cc2cnn(C)c2)C(C)C)cc1Br | -1.07 | 5.59
24 | Cc1cc(C2CCCN2CCCc2nc3ccccc3o2)on1 (centres undefined) | -0.533 | 28.6

Row | SMILES | Percent Effect [1] [%] | Percent Effect [2] [%]
25 | COc1cccc(-c2nccnc2C2CCN(C(C)=O)CC2)c1 | -3.41 | 16.4
26 | CC(=O)N(Cc1ncc(C(C)C)o1)C1CCN(CCn2cccn2)C1 (centres undefined) | -1.37 | 3.59
27 | Cc1ncsc1C(=O)NC1CCN(CC(=O)N(C)c2ccccc2)CC1 | -3.57 | 34
28 | O=C(c1ccccc1-n1cccn1)N1CCCN(c2cccnn2)CC1 | 0.98 | 33
29 | CN(C)CC(=O)N1CCC2(CCN(Cc3ccccn3)C2=O)C1 (centres undefined) | -3.07 | 9.53
30 | CC(C)c1nc(C2CCCN2Cc2ccn(C)c(=O)c2)no1 (centres undefined) | 3.39 | -44.4
31 | Cc1ccoc1-c1nnc(CNCCn2cccn2)o1 | 0.914 | -39.9
32 | COc1cccc(CNC(=O)N2CCN(Cc3cc(C)on3)CC2)c1 | -2.94 | 4.64
33 | COCC(=O)NCc1cccc(Br)c1 | -1.9 | 20.1
34 | Cc1noc(C2CCN(C(=O)CCNc3ncccn3)CC2)n1 | 0.856 | -36.4
35 | Cc1ncsc1C(=O)N1CCCC(c2noc(C(C)C)n2)C1 (centres undefined) | -6.6 | -6.13
36 | N#Cc1ccc(F)c(CN2CCCC2Cn2cccn2)c1 (centres undefined) | 0.262 | 1.36
37 | O=c1cccnn1CC1CN(Cc2ccsc2)Cc2nccn2C1 (centres undefined) | 7.43 | 5.53
38 | COCCN1CCN(CCCS(C)(=O)=O)CC1C (centres undefined) | -5.8 | -23.7
39 | Cc1nc(C)n(CC2CCCCN2CC(=O)Nc2cccnc2)n1 (centres undefined) | -1.56 | 7.21
40 | O=C(c1cn(-c2ccccc2Cl)nn1)N1CCCSCC1 | 0.212 | 5.41
41 | CCN(Cc1ccccc1)C(=O)CN1CCCC(Cn2cncn2)C1 (centres undefined) | 2.11 | 3.34
42 | CC(C)(C)c1n[nH]cc1CN1CCc2nc3ccsc3c(=O)n2CC1 | -0.849 | 12.6
43 | O=C(c1ccoc1)N1CCCn2cnc(COCC3CC3)c2C1 | -5.91 | -6.53
44 | COc1ccc(OC)c(C2C3=C(COC3=O)Nc3[nH]nc(C)c32)c1 (centres undefined) | -2.76 | -22.3
45 | COc1cccc(CNc2nc(O)cc(C3CC(=O)N(C)C3)n2)c1 (centres undefined) | 4.42 | 12.2
46 | CC(=O)c1cn(CCC(=O)N[C@H](C(=O)O)C(C)C)c2ccccc12 | -1.95 | -36.7
47 | O=C(NCC1CCOCC1)[C@H]1C[C@@H]2CCN(Cc3ccncc3)C[C@@H]2O1 | 2.48 | -19.5
